Test results from PubChem BioAssay (EPA / NIEHS).
Active and inactive are the calls of the source. Rule for the calls: active = hit-call score of the fitted dose curve at least 0.9, where 1 is the maximum; inactive = score below 0.9.

Tests used:
Details in all cases: primary human HUVEC with PBMC; actives raise or lower the signal
[1] = read-out: Macrophage colony-stimulating factor (MCSF), CSF1 (gene 1435); test: BSK_LPS_MCSF: BioMAP Diversity Plus: LPS Assay for Macrophage colony-stimulating factor (MCSF) Biomarker Activity (AID 2283083)
Procedure, shortened: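 ELISA readout of M-CSF after 24 h compound exposure in a human endothelial/PBMC co-culture. Activity, in either direction, is fitted relative to DMSO vehicle.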

[2] = read-out: Tissue Factor, F3 (gene 2152); test: BSK_LPS_TissueFactor: BioMAP Diversity Plus: LPS Assay for Tissue Factor Biomarker Activity (AID 2283084)
Procedure, shortened: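 ELISA signal for cell-surface Tissue Factor (CD142) was read 24 h after compound dosing of an LPS-stimulated human endothelial–PBMC primary co-culture. Gain or loss of signal was scored relative to DMSO.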

[3] = read-out: Tumor necrosis factor (Homo sapiens) (UniProt P01375); test: BSK_LPS_TNFa: BioMAP Diversity Plus: LPS Assay for Tumour Necrosis Factor alpha (TNFa) Biomarker Activity (AID 2283085)
Procedure, shortened: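 Read-out is ELISA of TNFa in primary human endothelial cell–PBMC co-cultures at 24 h after compound. Activity in either direction was fitted against DMSO.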

[4] = read-out: Vascular cell adhesion molecule 1 (VCAM1), VCAM1 (gene 7412); test: BSK_LPS_VCAM1: BioMAP Diversity Plus: LPS Assay for Vascular cell adhesion molecule 1 (VCAM1) Biomarker Activity (AID 2283086)
Procedure, shortened: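 HUVEC + PBMC co-culture, LPS system; compound 24 h; VCAM-1 by ELISA; bidirectional fit vs DMSO control; parallel SRB (0.1%, TCA-fixed, 560 nm) for cytotoxicity.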

CD38, CD38 (gene 952) = test: BSK_SAg_CD38: BioMAP Diversity Plus: SAg Assay for CD38 Biomarker Activity (AID 2283087)
Procedure, shortened: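 Human HUVEC plus PBMC co-culture stimulated with superantigen; CD38 measured by ELISA 24 h after chemical dosing. Fluorescence read-out, bidirectional fit against DMSO; cytotoxicity tracked in parallel by SRB and Alamar Blue.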

CD40, CD40 (gene 958) = test: BSK_SAg_CD40: BioMAP Diversity Plus: SAg Assay for CD40 Biomarker Activity (AID 2283088)
Procedure, shortened: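 Compounds were dosed onto a human primary endothelial–PBMC co-culture, and after 24 h CD40 was quantified by ELISA using a fluorescence signal. Activity in either direction was fitted relative to DMSO.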

CD69, CD69 (gene 969) = test: BSK_SAg_CD69: BioMAP Diversity Plus: SAg Assay for CD69 Biomarker Activity (AID 2283089);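 for AC50: cell surface CD69 protein quantified by ELISA with fluorescence detection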
Procedure, shortened: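 Values derive from bidirectional fitting relative to DMSO vehicle. Cells: umbilical vein endothelium plus peripheral blood mononuclear cells, treated 24 h before fluorescent ELISA for CD69.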

[5] = read-out: Monocyte Chemoattractant Protein-1 (MCP1), CCL2 (gene 6347); test: BSK_SAg_MCP1: BioMAP Diversity Plus: SAg Assay for Monocyte Chemoattractant Protein-1 (MCP1) Biomarker Activity (AID 2283090)
Procedure, shortened: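 MCP-1 levels in the endothelial–PBMC SAg co-culture were quantified by ELISA at 24 h post-dosing; both increases and decreases versus DMSO scored. Cytotoxicity monitored by SRB total protein in parallel cultures.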

[6] = read-out: E-selectin (Homo sapiens) (UniProt P16581); test: BSK_SAg_Eselectin: BioMAP Diversity Plus: SAg Assay for Eselectin Biomarker Activity (AID 2283091)
Procedure, shortened: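 Co-culture: HUVEC + PBMC. Dose compound; 24 h. ELISA for E-selectin. Bidirectional fit vs DMSO.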

Measured: AC50

Tumor necrosis factor (Homo sapiens), sequence (P01375 whole entry, looked up): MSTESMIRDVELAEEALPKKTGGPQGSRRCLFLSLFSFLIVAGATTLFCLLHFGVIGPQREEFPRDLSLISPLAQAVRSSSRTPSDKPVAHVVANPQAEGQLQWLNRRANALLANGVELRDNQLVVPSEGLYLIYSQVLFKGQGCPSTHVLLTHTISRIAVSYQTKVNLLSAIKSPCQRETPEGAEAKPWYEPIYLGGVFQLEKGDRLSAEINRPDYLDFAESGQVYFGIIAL
E-selectin (Homo sapiens), sequence (P16581 whole entry, looked up): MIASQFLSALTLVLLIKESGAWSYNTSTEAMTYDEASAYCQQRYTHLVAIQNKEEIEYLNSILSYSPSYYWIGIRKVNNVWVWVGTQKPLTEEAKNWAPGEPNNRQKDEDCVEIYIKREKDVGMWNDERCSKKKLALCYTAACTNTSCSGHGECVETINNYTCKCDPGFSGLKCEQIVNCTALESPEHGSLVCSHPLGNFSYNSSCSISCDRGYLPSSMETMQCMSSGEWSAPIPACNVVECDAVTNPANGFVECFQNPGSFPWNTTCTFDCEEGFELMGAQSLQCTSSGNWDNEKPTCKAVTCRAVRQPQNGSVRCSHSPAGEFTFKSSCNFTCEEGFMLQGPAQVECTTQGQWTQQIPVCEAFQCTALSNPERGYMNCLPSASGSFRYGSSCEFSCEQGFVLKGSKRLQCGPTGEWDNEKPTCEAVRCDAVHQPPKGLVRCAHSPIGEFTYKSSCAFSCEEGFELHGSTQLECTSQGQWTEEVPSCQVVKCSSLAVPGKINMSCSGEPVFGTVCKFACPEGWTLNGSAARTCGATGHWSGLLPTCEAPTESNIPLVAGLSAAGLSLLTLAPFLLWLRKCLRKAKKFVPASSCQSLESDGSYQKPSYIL

Cc1ccc(Nc2ccc(O)c3c2C(=O)c2ccccc2C3=O)cc1
active: [3] 0.435 µM
inactive: all other assays above

CC(C)c1ccc(C(C)C)cc1
inactive: all assays above

CCn1c2ccccc2c2cc(N)ccc21
inactive: [2] | [3] | [4] | [6]
active: [1] 7.37 µM | CD38, CD38 (gene 952) 4.91 µM | CD40, CD40 (gene 958) 6.33 µM | CD69, CD69 (gene 969) 4.02 µM | [5] 1.85 µM

CC1CCC(C(C)CS)CC1S (stereo not drawn)
active: [1] 36.4 µM | [2] 30.9 µM | [4] 34.8 µM | CD38, CD38 (gene 952) 32.8 µM | CD40, CD40 (gene 958) 31.6 µM | CD69, CD69 (gene 969) 30.8 µM | [5] 32.6 µM | [6] 30.8 µM
inactive: [3]

CCCCCCCCCCCCCCCCCC(=O)OCC(CC)CCCC (stereo not drawn)
inactive: all assays above

O=P(c1ccccc1)(c1ccccc1)c1ccccc1
inactive: all assays above

CNC[C@H](O)c1cccc(O)c1
inactive: all assays above

CCC(=O)OCc1ccccc1
inactive: all assays above

CC(=O)O[C@]1(C(C)=O)CC[C@H]2[C@@H]3C[C@H](C)C4=CC(=O)CC[C@]4(C)[C@H]3CC[C@@]21C
inactive: all assays above

CC[Si](OC(C)=O)(OC(C)=O)OC(C)=O
inactive: all assays above

CC(=O)OCCC(C)CC(C)(C)C (stereo not drawn)
inactive: all assays above

N#Cc1ccc(CC(=NNC(=O)Nc2ccc(OC(F)(F)F)cc2)c2cccc(C(F)(F)F)c2)cc1
inactive: all assays above

Nc1cc([N+](=O)[O-])ccc1Cl
inactive: all assays above

O=C(O)c1cn(-c2ccc(F)cc2)c2cc(N3CCNCC3)c(F)cc2c1=O
inactive: all assays above

CCCCCCCCCC=O
active: CD38, CD38 (gene 952) 29.3 µM | CD69, CD69 (gene 969) 29.9 µM | [6] 33.6 µM
inactive: all other assays above

CCCCCCCCC=O
inactive: all assays above

OC[C@H]1O[C@H](O[C@]2(CCl)O[C@H](CCl)[C@@H](O)[C@@H]2O)[C@H](O)[C@@H](O)[C@H]1Cl
inactive: all assays above

CC(=O)/C=C/C1=C(C)CCCC1(C)C
inactive: all assays above

O=C(O)c1cn(C2CC2)c2cc(N3CCNCC3)c(F)cc2c1=O
not listed: [1]
inactive: all other assays above

OC1OC[C@@H](O)[C@H](O)[C@H]1O (stereo partly drawn)
inactive: all assays above

Cc1ccc(O)c(C(C)(C)C)c1
active: [1] 36.9 µM | [2] 30.4 µM | [3] 34.8 µM | [4] 36.8 µM | CD38, CD38 (gene 952) 37 µM | CD40, CD40 (gene 958) 35.5 µM | CD69, CD69 (gene 969) 30.9 µM | [5] 36.6 µM | [6] 37.5 µM

c1ccc2c(c1)c1cccc3ccc4cccc2c4c31
active: [2] 0.369 µM
inactive: all other assays above

C=C[Si](OCC)(OCC)OCC
inactive: all assays above

CC(C)(COC(=O)c1ccccc1)COC(=O)c1ccccc1
inactive: [2] | [3] | CD38, CD38 (gene 952) | [5]
active: [1] 30.9 µM | [4] 26.2 µM | CD40, CD40 (gene 958) 32.3 µM | CD69, CD69 (gene 969) 31.7 µM | [6] 28.8 µM

O=C1OC2(c3cc(Br)c(O)c(Br)c3Oc3c2cc(Br)c(O)c3Br)c2c(Cl)c(Cl)c(Cl)c(Cl)c21
active: [1] 5.42 µM | [2] 8.77 µM | [4] 5.55 µM | CD38, CD38 (gene 952) 5.04 µM | CD40, CD40 (gene 958) 6.57 µM | CD69, CD69 (gene 969) 6.39 µM | [5] 5.24 µM | [6] 6.53 µM
inactive: [3]

O=C=NC1CCC(CC2CCC(N=C=O)CC2)CC1 (stereo not drawn)
active: [2] 3.97 µM | [3] 2.2 µM
inactive: all other assays above
